The record followed here is the supplement of paper PMC8866396.

One assay concerns IL-6-GFP PC-9GR. The assay can be described thus: cell viability (CCK-8 OD) relative to DMSO control (fraction of control); higher = more viable cells. Particulars: compound concentration: 10 uM; treatment time: 48 h. Summed up: (§1)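 A purchased 510-compound library was screened at a final 10 μM for 48 h against PC-9 and PC-9GR lung cancer cells overexpressing IL-6-GFP via a lentiviral construct, seeded at 3000 cells/well in 96-well plates. GFP imaging was done on a parallel plate set. For viability, CCK-8 absorbance was recorded and each well's optical density was divided by that of the vehicle control well. There were two independent replicates.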

A further assay deals with IL-6-GFP PC-9. Described as above. The conditions noted are these: compound concentration: 10 uM; treatment time: 48 h. Summed up: as §1

± gives the standard deviation of the averaged measurements.

In the case of `COc1ccc(C2OCC3C(c4cc(OC)c(OC)c(OC)c4)OCC23)cc1OC` (stereo not given) [Magnolin], the cell viability was determined as 0.791 ± 0.087 in the assay with IL-6-GFP PC-9GR and 1.08 ± 0.081 with IL-6-GFP PC-9.

In the case of `CC12CCC3c4ccc(O)cc4CC(CCCCCCCCCS(=O)CCCC(F)(F)C(F)(F)F)C3C1CCC2O` (stereo not given) [Fulvestrant], the cell viability with IL-6-GFP PC-9GR stood at 1.14 ± 0.072; in the assay on IL-6-GFP PC-9, 1.024 ± 0.0045.

As to `CC(C)C1C(=O)NC(CCCNC(=N)N)C(=O)NCC(=O)NC(CC(=O)O)C(=O)NC(Cc2ccccc2)C(=O)N1C.O=C(O)C(F)(F)F` (stereo not given), the cell viability came to 1.13 ± 0.28 in the assay with IL-6-GFP PC-9GR and 1.26 ± 0.087 in the assay on IL-6-GFP PC-9.

For `Cc1ccc(C2OC(CO)C(O)C(O)C2O)cc1Cc1ccc(-c2ccc(F)cc2)s1.Cc1ccc(C2OC(CO)C(O)C(O)C2O)cc1Cc1ccc(-c2ccc(F)cc2)s1.O` (stereo not given) [Canagliflozin hemihydrate], the cell viability with IL-6-GFP PC-9GR was found to be 1.12 ± 0.2; in the assay on IL-6-GFP PC-9, 0.932 ± 0.22.

With `CN1CCN(c2ccc(C(=O)Nc3n[nH]c4ccc(Cc5cc(F)cc(F)c5)cc34)c(NC3CCOCC3)c2)CC1` [Entrectinib (RXDX-101)], the cell viability was 0.164 ± 0.14 in the assay with IL-6-GFP PC-9GR and 0.515 ± 0.14 in the assay on IL-6-GFP PC-9.

Consider `CC(Cn1ccc(-c2ccc(C#N)c(Cl)c2)n1)NC(=O)c1cc(C(C)O)[nH]n1` (stereo not given) [Darolutamide (ODM-201)], for which the figures for the cell viability in the assay on IL-6-GFP PC-9GR and in the assay with IL-6-GFP PC-9 were 0.858 ± 0.18 and 0.962 ± 0.21, respectively.

Turning to `CC(C)C(=O)OCC(=O)C12OC(C3CCCCC3)OC1CC1C3CCC4=CC(=O)C=CC4(C)C3C(O)CC12C` (stereo not given) [Ciclesonide], the cell viability in the assay on IL-6-GFP PC-9GR amounted to 0.855 ± 0.11; in the assay on IL-6-GFP PC-9, 0.894 ± 0.16.

`CC1CC2C3CC(F)C4=CC(=O)C=CC4(C)C3(F)C(O)CC2(C)C1(O)C(=O)CO` (stereo not given) [Diflorasone]: the cell viability with IL-6-GFP PC-9GR is 0.825 ± 0.11; in the assay with IL-6-GFP PC-9, 0.833 ± 0.23.

Regarding `COc1cc2ncnc(Nc3ccc(F)c(Cl)c3)c2cc1NC(=O)/C=C/CN1CCCCC1`, the cell viability in the assay with IL-6-GFP PC-9GR is 0.477 ± 0.02; in the assay on IL-6-GFP PC-9 it was 0.443 ± 0.033.

Consider `O=c1[nH]c(=O)n(C2CCCO2)cc1F` (stereo not given), for which the results for the cell viability with IL-6-GFP PC-9GR and with IL-6-GFP PC-9 were 1.11 ± 0.023 and 1.01 ± 0.013, respectively.

For the compound `Cc1nccn1CC1CCc2c(c3ccccc3n2C)C1=O.Cl` (stereo not given) [Ondansetron HCl], the cell viability turned out to be 1.24 ± 0.19 in the assay on IL-6-GFP PC-9GR and 1.18 ± 0.093 in the assay on IL-6-GFP PC-9.

Turning to `CC(=O)OCC(=O)C1(O)CCC2C3CCC4=CC(=O)CCC4(C)C3C(=O)CC21C` (stereo not given) [Cortisone acetate], the cell viability with IL-6-GFP PC-9GR was determined as 1.29 ± 0.26; in the assay on IL-6-GFP PC-9, 1.12 ± 0.1.

`O.S=c1nc[nH]c2nc[nH]c12` [6-Mercaptopurine (6-MP) Monohydrate]: the figures for the cell viability with IL-6-GFP PC-9GR and with IL-6-GFP PC-9 were 0.92 ± 0.11 and 0.978 ± 0.19, respectively.

With `CN(Cc1cnc2nc(N)nc(N)c2n1)c1ccc(C(=O)NC(CCC(=O)O)C(=O)O)cc1` (stereo not given) [Methotrexate], the cell viability in the assay with IL-6-GFP PC-9GR worked out at 0.638 ± 0.078; in the assay on IL-6-GFP PC-9 it was 0.54 ± 0.15.

With `FC(F)(F)c1ccc(CNc2ccc(Cc3c[nH]c4ncc(Cl)cc34)cn2)cn1` [Pexidartinib (PLX3397)], the cell viability amounted to 0.789 ± 0.2 in the assay with IL-6-GFP PC-9GR and 0.898 ± 0.048 in the assay with IL-6-GFP PC-9.

Take `CCCC(=O)OC1(C(=O)CO)CCC2C3CCC4=CC(=O)CCC4(C)C3C(O)CC21C` (stereo not given) [Hydrocortisone butyrate]: the cell viability with IL-6-GFP PC-9GR turned out to be 0.857 ± 0.11; with IL-6-GFP PC-9, 1.08 ± 0.073.

For the compound `CS(=O)(=O)O.Cc1ccc(NC(=O)c2ccc(CN3CCN(C)CC3)cc2)cc1Nc1nccc(-c2cccnc2)n1` [Imatinib Mesylate (STI571)], the cell viability with IL-6-GFP PC-9GR is 1.26 ± 0.07; in the assay with IL-6-GFP PC-9 it was 1.1 ± 0.1.

For the compound `Cn1nnc2c(C(N)=O)ncn2c1=O` [Temozolomide], the figures for the cell viability in the assay with IL-6-GFP PC-9GR and in the assay with IL-6-GFP PC-9 were 1.18 ± 0.04 and 0.6981 ± 0.0048, respectively.

On to `O=C([O-])c1cc(N=Nc2ccc(O)c(C(=O)[O-])c2)ccc1O.[Na+].[Na+]` [Olsalazine Sodium], for which the cell viability in the assay on IL-6-GFP PC-9GR was determined as 1.12 ± 0.053; in the assay with IL-6-GFP PC-9, 1.25 ± 0.062.

Take `O=C(O)c1ccccc1Nc1cccc(C(F)(F)F)c1` [Flufenamic acid]: the figures for the cell viability in the assay on IL-6-GFP PC-9GR and with IL-6-GFP PC-9 were 1.15 ± 0.34 and 1.14 ± 0.15, respectively.

Regarding `CNC(=NC#N)NCCSCc1nc[nH]c1C` [Cimetidine], the values for the cell viability in the assay with IL-6-GFP PC-9GR and in the assay on IL-6-GFP PC-9 were 1.56 ± 0.74 and 1.15 ± 0.23, respectively.

For `O=C(/C=C/c1cccc(S(=O)(=O)Nc2ccccc2)c1)NO` [Belinostat (PXD101)], the cell viability stood at 0.374 ± 0.026 with IL-6-GFP PC-9GR and 0.262 ± 0.075 with IL-6-GFP PC-9.

For the compound `CCS(=O)(=O)O.COC(=O)c1ccc2c(c1)NC(=O)/C2=C(\Nc1ccc(N(C)C(=O)CN2CCN(C)CC2)cc1)c1ccccc1` [Nintedanib Ethanesulfonate Salt], the cell viability stood at 0.8 ± 0.075 in the assay on IL-6-GFP PC-9GR and 0.782 ± 0.023 with IL-6-GFP PC-9.

Take `COc1cc2nccc(Oc3ccc(NC(=O)C4(C(=O)Nc5ccc(F)cc5)CC4)cc3)c2cc1OC.O=C(O)CC(O)C(=O)O` [Cabozantinib malate (XL184)]: the figures for the cell viability with IL-6-GFP PC-9GR and in the assay on IL-6-GFP PC-9 were 0.81 ± 0.13 and 0.958 ± 0.062, respectively.

Take `C=CC1CC1(NC(=O)C1CC(Oc2ncc(OC)c3ccc(Cl)cc23)CN1C(=O)C(NC(=O)OC(C)(C)C)C(C)(C)C)C(=O)NS(=O)(=O)C1CC1` (stereo not given) [Asunaprevir]: the cell viability with IL-6-GFP PC-9GR came out at 1.24 ± 0.26; in the assay with IL-6-GFP PC-9, 1.05 ± 0.46.

`CN1CCN(C(c2ccccc2)c2ccccc2)CC1.Cl.Cl` [Cyclizine 2HCl]: the figures for the cell viability in the assay on IL-6-GFP PC-9GR and in the assay on IL-6-GFP PC-9 were 1.06 ± 0.31 and 0.972 ± 0.038, respectively.

For `O=C(CCCc1ccccc1)[O][Na]` [Sodium Phenylbutyrate], the cell viability was 0.51 ± 0.067 in the assay on IL-6-GFP PC-9GR and 0.0369 ± 0.035 in the assay with IL-6-GFP PC-9.

With `CC(CCC(=O)NCCS(=O)(=O)O)C1CCC2C3C(O)CC4CC(O)CCC4(C)C3CCC12C` (stereo not given) [Tauroursodeoxycholic Acid (TUDCA)], the cell viability in the assay on IL-6-GFP PC-9GR turned out to be 1.2 ± 0.37; with IL-6-GFP PC-9 it was 1.24 ± 0.23.

With `CCOC(=O)OC1(C(=O)OCCl)CCC2C3CCC4=CC(=O)C=CC4(C)C3C(O)CC21C` (stereo not given) [Loteprednol etabonate], the cell viability was determined as 1.21 ± 0.051 in the assay on IL-6-GFP PC-9GR and 0.944 ± 0.063 in the assay with IL-6-GFP PC-9.

In the case of `COc1cc2ncnc(Nc3ccc(F)c(Cl)c3)c2cc1OCCCN1CCOCC1` [Gefitinib (ZD1839)], the cell viability amounted to 0.9 ± 0.06 in the assay on IL-6-GFP PC-9GR and 0.664 ± 0.061 in the assay with IL-6-GFP PC-9.
